# Measured values from PubChem BioAssay (NCI).
# About 79,000 compounds went through this panel and 15% of them were active in at least one assay; those are over-represented in the sample as a whole. Values without a mark were called inactive. Activity calls are given as the source filed them. Rule as the data show it: active = growth inhibition above about 70%; inactive = the rest.
# What was measured:
# [1] = NCI Yeast Anticancer Drug Screen. Data for the rad52 strain (AID 147);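 also: 0% = growth of vehicle-treated control cultures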; conditions: S. cerevisiae rad52 mutant growth inhibition, hits give high values
# In short: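 Read-out: growth inhibition versus vehicle-treated controls. Cells were a DNA repair-deficient yeast strain treated with compounds.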
# [2] = NCI Yeast Anticancer Drug Screen. Data for the wt1 strain (AID 149);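 also: 0% = growth of vehicle-treated wt1 cultures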; conditions: S. cerevisiae wt1 strain (SPY 50644) growth inhibition, hits give high values
# In short: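 Readout: yeast growth inhibition, normalised to vehicle controls, in the wt1 strain exposed to test compounds.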
# [3] = NCI Yeast Anticancer Drug Screen. Data for the rad50EPP+ strain (AID 151);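 also: 0% = growth of vehicle-treated control cultures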; conditions: S. cerevisiae rad50 mutant strain, hits give high values
# In short: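 Growth inhibition read against vehicle controls in rad50EPP+ yeast, a strain altered in DNA damage repair, after compound exposure.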
# [4] = NCI Yeast Anticancer Drug Screen. Data for the mgt1 strain (AID 153); conditions: S. cerevisiae mgt1 mutant growth inhibition, hits give high values
# In short: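 mgt1 yeast grown with test compound; read-out is growth inhibition versus vehicle-treated cultures.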
# [5] = NCI Yeast Anticancer Drug Screen. Data for the rad50 strain (AID 155);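 also: 0% = growth of vehicle-only cultures of the same strain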; conditions: S. cerevisiae rad50 strain growth inhibition, hits give high values
# In short: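 Compounds were tested on a yeast strain with an engineered DNA damage repair alteration; the reported value is growth inhibition normalised to vehicle treatment.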
# [6] = NCI Yeast Anticancer Drug Screen. Data for the mec2-1 strain (AID 157); conditions: S. cerevisiae mec2-1 strain, hits give high values
# In short: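 Yeast mec2-1 mutant treated with compound. Readout: growth inhibition vs vehicle controls.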
# [7] = NCI Yeast Anticancer Drug Screen. Data for the rad14 strain (AID 159);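 also: 0% = growth of vehicle-treated control cultures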; conditions: S. cerevisiae rad14 strain growth inhibition, hits give high values
# In short: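 Compound-treated yeast with a defined DNA-repair lesion; growth inhibition normalised to vehicle-treated cultures.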
# [8] = NCI Yeast Anticancer Drug Screen. Data for the sgs1 mgt1 strain (AID 161);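 also: 0% = growth of cultures given vehicle only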; conditions: S. cerevisiae sgs1 mgt1 strain, hits give high values
# In short: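 Read-out: growth inhibition vs vehicle controls. Cells: mutant yeast strain deficient in DNA damage repair.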
# [9] = NCI Yeast Anticancer Drug Screen. Data for the CLN2oe strain (AID 163);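 also: 0% = growth of vehicle-only control cultures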; conditions: S. cerevisiae CLN2oe strain, hits give high values
# In short: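 Read-out: yeast growth inhibition, expressed relative to vehicle-only controls. The strain bears an engineered cell-cycle alteration.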
# [10] = NCI Yeast Anticancer Drug Screen. Data for the cln2 rad14 strain (AID 165);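 also: 0% = growth equal to vehicle treated cultures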; conditions: S. cerevisiae cln2 rad14 strain, hits give high values
# In short: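 cln2 rad14 yeast strain; compound exposure; growth inhibition read vs vehicle controls.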
# [11] = NCI Yeast Anticancer Drug Screen. Data for the bub3 strain (AID 167); conditions: S. cerevisiae bub3 mutant strain, hits give high values
# In short: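 Growth of a checkpoint-deficient yeast mutant is measured after compound exposure. Values represent inhibition relative to vehicle.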
# [12] = NCI Yeast Anticancer Drug Screen. Data for the wt2 strain (AID 169);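 also: 0% = growth of vehicle-treated yeast cultures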; conditions: S. cerevisiae wt2 strain growth inhibition, hits give high values
# In short: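 Read-out: growth inhibition versus vehicle-treated control cultures after compound exposure of the yeast strain.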
# [13] = NCI Yeast Anticancer Drug Screen. Data for the mlh1 strain (AID 171);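 also: 0% = growth of vehicle-treated control cultures of the same strain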; conditions: S. cerevisiae mlh1 strain growth inhibition, hits give high values
# In short: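 Read-out: growth inhibition versus vehicle controls. Strain: engineered yeast with a defined DNA repair or cell cycle defect, compound-treated.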
# [14] = NCI Yeast Anticancer Drug Screen. Data for the sgs1 strain (AID 173);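 also: 0% = growth of vehicle-only control cultures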; conditions: S. cerevisiae sgs1 mutant, hits give high values
# In short: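 Read-out: yeast growth inhibition relative to vehicle controls, following compound exposure of a strain with a defined DNA repair/cell cycle alteration.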
# [15] = NCI Yeast Anticancer Drug Screen. Data for the mlh1 rad18 strain (AID 175); conditions: S. cerevisiae mlh1 rad18 strain growth inhibition, hits give high values
# In short: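 Yeast w/ defined DNA-repair lesions; compound exposure; growth vs vehicle controls → % inhibition.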
# [16] = NCI Yeast Anticancer Drug Screen. Data for the rad18 strain (AID 177); conditions: S. cerevisiae rad18 mutant growth inhibition, hits give high values
# In short: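 Readout: growth inhibition vs vehicle controls. Cells: genetically altered yeast strain, DNA repair defect.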
# [17] = at 5.0 µM (retest, dose inferred, filed as 0.5)
# [18] = at 50.0 µM (retest, dose inferred, filed as 5.0)
smiles,measurement,setting,value
CCCCN(CCCC)CCC(O)c1cc2c(Cl)cc(Cl)cc2c2cc(C(F)(F)F)ccc12 (stereo not drawn),growth inhibition,[1]; at 1.2 µM,1%
same,growth inhibition,[1]; at 3.7 µM,11%
same,growth inhibition,[1]; at 11.0 µM,99% (active)
same,growth inhibition,[1]; at 33.0 µM,98% (active)
same,growth inhibition,[1]; at 100.0 µM,96% (active)
same,growth inhibition,[2]; at 1.2 µM,-2%
same,growth inhibition,[2]; at 3.7 µM,0%
same,growth inhibition,[2]; at 11.0 µM,93% (active)
same,growth inhibition,[2]; at 33.0 µM,98% (active)
same,growth inhibition,[2]; at 100.0 µM,96% (active)
same,growth inhibition,[3]; at 1.2 µM,8%
same,growth inhibition,[3]; at 3.7 µM,19%
same,growth inhibition,[3]; at 11.0 µM,80% (active)
same,growth inhibition,[3]; at 33.0 µM,98% (active)
same,growth inhibition,[3]; at 100.0 µM,93% (active)
same,growth inhibition,[4]; at 1.2 µM,27%
same,growth inhibition,[4]; at 3.7 µM,30%
same,growth inhibition,[4]; at 11.0 µM,99% (active)
same,growth inhibition,[4]; at 33.0 µM,99% (active)
same,growth inhibition,[4]; at 100.0 µM,97% (active)
same,growth inhibition,[5]; at 1.2 µM,24%
same,growth inhibition,[5]; at 3.7 µM,16%
same,growth inhibition,[5]; [17],41%
same,growth inhibition,[5]; at 11.0 µM,98% (active)
same,growth inhibition,[5]; at 33.0 µM,98% (active)
same,growth inhibition,[5]; [18],98% (active)
same,growth inhibition,[5]; at 50.0 µM,87.5% (active)
same,growth inhibition,[5]; at 100.0 µM,95% (active)
same,growth inhibition,[6]; at 1.2 µM,10%
same,growth inhibition,[6]; at 3.7 µM,8%
same,growth inhibition,[6]; [17],53%
same,growth inhibition,[6]; at 11.0 µM,98% (active)
same,growth inhibition,[6]; at 33.0 µM,99% (active)
same,growth inhibition,[6]; [18],98% (active)
same,growth inhibition,[6]; at 50.0 µM,89.7% (active)
same,growth inhibition,[6]; at 100.0 µM,96% (active)
same,growth inhibition,[7]; at 1.2 µM,23%
same,growth inhibition,[7]; at 3.7 µM,20%
same,growth inhibition,[7]; at 11.0 µM,98% (active)
same,growth inhibition,[7]; at 33.0 µM,99% (active)
same,growth inhibition,[7]; at 100.0 µM,96% (active)
same,growth inhibition,[8]; [17],56%
same,growth inhibition,[8]; [18],97% (active)
same,growth inhibition,[8]; at 50.0 µM,86.5% (active)
same,growth inhibition,[9]; at 1.2 µM,22%
same,growth inhibition,[9]; at 3.7 µM,20%
same,growth inhibition,[9]; at 11.0 µM,98% (active)
same,growth inhibition,[9]; at 33.0 µM,99% (active)
same,growth inhibition,[9]; at 100.0 µM,95% (active)
same,growth inhibition,[10]; [17],67%
same,growth inhibition,[10]; [18],96% (active)
same,growth inhibition,[10]; at 50.0 µM,85.5% (active)
same,growth inhibition,[11]; at 1.2 µM,10%
same,growth inhibition,[11]; at 3.7 µM,3%
same,growth inhibition,[11]; [17],-17%
same,growth inhibition,[11]; at 11.0 µM,97% (active)
same,growth inhibition,[11]; at 33.0 µM,99% (active)
same,growth inhibition,[11]; [18],96% (active)
same,growth inhibition,[11]; at 50.0 µM,82.7% (active)
same,growth inhibition,[11]; at 100.0 µM,96% (active)
same,growth inhibition,[12]; at 1.2 µM,-46%
same,growth inhibition,[12]; at 3.7 µM,18%
same,growth inhibition,[12]; at 11.0 µM,98% (active)
same,growth inhibition,[12]; at 33.0 µM,96% (active)
same,growth inhibition,[12]; at 100.0 µM,90% (active)
same,growth inhibition,[13]; at 1.2 µM,14%
same,growth inhibition,[13]; at 3.7 µM,23%
same,growth inhibition,[13]; at 11.0 µM,98% (active)
same,growth inhibition,[13]; at 33.0 µM,99% (active)
same,growth inhibition,[13]; at 100.0 µM,96% (active)
same,growth inhibition,[14]; at 1.2 µM,18%
same,growth inhibition,[14]; at 3.7 µM,18%
same,growth inhibition,[14]; at 11.0 µM,99% (active)
same,growth inhibition,[14]; at 33.0 µM,99% (active)
same,growth inhibition,[14]; at 100.0 µM,95% (active)
same,growth inhibition,[15]; [17],62%
same,growth inhibition,[15]; [18],97% (active)
same,growth inhibition,[15]; at 50.0 µM,82.8% (active)
same,growth inhibition,[16]; at 1.2 µM,26%
same,growth inhibition,[16]; at 3.7 µM,29%
same,growth inhibition,[16]; at 11.0 µM,98% (active)
same,growth inhibition,[16]; at 33.0 µM,99% (active)
same,growth inhibition,[16]; at 100.0 µM,94% (active)
